# KDM5B inh – Primary screen for KDM5B Histone Demethylases FDH-coupled qHTS; Lysine-specific demethylase 5B (Homo sapiens), Q9UGL1; KDM5B demethylase, FDH-coupled NADH fluorescence (FDH is formaldehyde dehydrogenase); Potency, µM (top dose mostly 57.7 µM), actives largely listed as inhibitors; hit rate 2.6% among 220,000; AID 1347165, 2019; active = well fitted inhibition curve with a large enough effect; also: 0% is about no effect; nearly all actives have a fitted effect of over 70% in size
#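 Measured: NADH fluorescence change, 30 min, RT. System: KDM5BΔAP 200 nM final, H3K4me3 peptide, α-KG, Fe(II), ascorbate, NAD⁺ plus FDH, pH 7.5 HEPES. Compounds: titrated, 10 min pre-incubation with enzyme.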
# Active calls of the source: *; i = inactive. The full list was thinned out, with hits kept by preference. Potency is read from the fitted curve at half-maximal effect.
SMILES,KDM5B inh
O=C(N[C@H](Cc1ccccn1)C1CC(O)C1)c1cccc2c1NCCC2 (stereo not given in full),32µM*
CCn1cc(CN2CCN(C(=O)c3ccco3)CC2)ccc1=O,i
COCCOc1ccnc(-c2noc([C@@H]3CCCN3Cc3cccc(OC(F)(F)F)c3)n2)c1,i
Cc1noc(C)c1S(=O)(=O)NC1CCc2nn(CC3CC3)c(=O)n2CC1 (stereo not given),i
CN(C(=O)COc1ncnc2ccc(Br)cc12)c1ccccc1,i
O=C(OCC(=O)N1CCCc2ccccc21)c1ccc2c(c1)S(=O)(=O)c1ccccc1C2=O,i
Cc1ccc(-n2nnnc2SC(C(=O)N2CCCC2)c2ccccc2)cc1C (stereo not given),i
COCCNC(=O)c1ccc2c(c1)N(C)C(CC(=O)N1CCCOCC1)CO2 (stereo not given),32µM*
COCCNc1oc(-c2ccc(OC)cc2)nc1S(=O)(=O)c1ccc2c(c1)OCCO2,i
CCOc1ccc(-c2nc(SCC(=O)Nc3nccs3)c(-c3ccc(F)cc3)[nH]2)cc1,i
Cc1c(C(=O)Nc2ccc3c(c2)C(=O)OC3)nnn1-c1ccc(Br)cc1,i
c1cncc(COC2CCN(c3ncncn3)CC2)c1,i
CC(=O)N1CCC(N2CC[C@H](c3nc4ccccc4s3)C2)CC1,32µM*
CC(=O)NC1(C)CCCN(Cc2cccc(Nc3cccc(C#N)c3)c2)C1 (stereo not given),i
COc1cccc(C(=O)Nc2ccc3c(c2)CN(Cc2cccc(OC)c2OC)C(=O)CO3)c1,i
Cc1cccc(C(=O)N2CCC(Oc3cccnc3)C2)c1 (stereo not given),i
CN(C)C[C@@H]1CN(c2ccncn2)C[C@H]1NC(=O)c1nccc2ccccc12,i
Cc1ccc(CNC(=O)C2CCN(S(=O)(=O)N3CCCCC3)CC2)cc1,i
O=C(c1ccc(F)cc1)N1CCC2(CC1)CN(Cc1ccccc1)CC2CO (stereo not given),i
COc1cccc(Cc2nc(-c3nnn4c3COC(c3ccc(Cl)cc3)C4)no2)c1 (stereo not given),i
COC[C@@H]1CN(C(=O)c2ccc(C#N)cc2)C[C@H]1c1nc(C)no1,i
Cc1c(OCC(=O)OC(C)(C)C)ccc2c(-c3ccccc3)cc(=O)oc12,i
CC(C)CC(=O)NCC1Cn2cccc2C(=O)N1Cc1ccccc1 (stereo not given),i
COc1cc2nc(-c3cc4c(c(OC)c3)OCCNC4)cc(C)c2cc1OC,32µM*
N#Cc1cccc(-c2cn3c(n2)N(C(=O)Cc2cccs2)CCC3)c1,25µM*
SMILES,KDM5B inh
CC(C)NC(=O)C[C@@H]1c2nc(NC(=O)c3ccc(F)cc3)sc2C[C@@H]2[C@](C)(CO)[C@H](O)CC[C@]21C,i
CC(=O)Nc1ccc(NC(=O)Cn2cccc2-c2nc(-c3ccc(F)cc3)no2)cc1,i
CC1CN(C(=O)Cn2cnc3c2c(=O)n(C)c(=O)n3C)CCO1 (stereo not given),i
CN1CCN(C(=O)CN2CC3CC(C2)[C@H]2CCCC(=O)N2C3)CC1 (stereo not given in full),i
O=C(N[C@@H]1CCOC[C@H]1OCCO)C1CCN(Cc2ccco2)CC1,i
CNc1ncc(C(=O)N2CCCC3(CCC(=O)N(CCOC)C3)C2)cn1 (stereo not given),28µM*
CN(Cc1cccc2cnccc12)C(=O)COc1ccc(Cl)cc1Cl,i
CC(C)CCNC(=O)N1CCC2(CC1)CC(N(Cc1ccc(F)cc1)C1CC1)CCO2 (stereo not given),i
CCCN(CC#N)CC(=O)NC1(C#N)CCCCCC1,i
CC(C)NC(=O)N1CCC2(CC1)CC(N(C)Cc1ccccc1)CCO2 (stereo not given),i
COc1ccc(C(=O)C2CCN(CCS(=O)c3ccccc3)CC2)cc1 (stereo not given),i
Cc1cccc(-c2ccc3c(c2)C(=O)N2CC[C@H](NC(=O)c4cnccn4)C[C@H]2C(=O)N3)c1C,i
CS(=O)(=O)N1CCCC(C(=O)NCCCN2CCCc3ccccc32)CCNC(=O)CC1 (stereo not given),32µM*
Cc1sc2nc(C(C)Sc3nnnn3C)[nH]c(=O)c2c1C (stereo not given),i
COc1cccc(-c2nc3cc(NC(=O)c4ccc(C)c([N+](=O)[O-])c4)ccc3o2)c1,i
Cc1ccccc1C(=O)NC1CCCN(c2cc(-c3ccc(F)cc3)[nH]n2)C1 (stereo not given),i
O=C(c1ccccc1C(F)(F)F)N1CCC2(CC1)CC(O)CCO2 (stereo not given),i
c1ccc(-n2nccc2CN2CCC3(CCNCC3)C2)cc1,i
CCCCNC(=O)c1nn(-c2ccc(C)cc2)c(=O)n(C)c1=O,i
COc1cc(Cl)c(C)cc1NC(=O)Cn1ccn2nc(-c3ccccc3)c(CO)c2c1=O,16µM*
Cc1ccc(NC(=O)N[C@H]2C[C@@H](c3nc(-c4ccccn4)no3)N(C)C2)cc1,i
COc1ccc(-c2cc(C(=O)NCc3cc(C)on3)c3c(c2)N(C)CCO3)cc1OC,35µM*
CC(C)c1nc(CNC(=O)c2ccc(N3CCCC(C(N)=O)C3)nc2)no1 (stereo not given),i
